In PubChem BioAssay AID1626 (SRMLSC, 2009):
The whole screen tested about 220,000 compounds, of which about 2,000 (0.91%) were called active. Inconclusive results (about 2%) are left out. Only a sample is shown. Results with a measured potency or affinity are listed apart. Values without a mark were called inactive. Rule as the data show it: inconclusive = inhibition above about 80% without an active follow-up result; inactive = below that; test concentration not stated here.

Assay: M. tuberculosis H37Rv growth inhibitors, H37Rv strain (AID 1626);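 also: bacteria incubated seven days before Alamar blue readout; 0% = bacteria only wells and 100% = bacteria with antibiotic wells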
Details: stronger effect = higher value, concentration not given here

Compound	inhibition [%]
Cc1cc(C(=O)Cn2nc(C(=O)O)c3ccccc3c2=O)c(C)n1CCc1ccc(F)cc1	3.54
CC(C)OCCCNC(=O)Nc1cccc2ccccc12	-3.82
CCOC(=O)c1c(NC(=O)COc2cccc3c2CCN(C)C3=O)sc2c1CCC2	31.8
C/C(N)=C(/C#N)C(=O)COC(=O)c1ccccc1Oc1ccccc1	-2.05
O=C(Nc1ccc(N2CCN(C(=O)c3ccc(Cl)cc3)CC2)cc1)c1ccc2c(c1)OCCO2	-4.15
O=C(Nc1ccc(N2CCN(C(=O)c3ccco3)CC2)cc1)c1ccco1	-0.76
O=C(Nc1ccc(N2CCN(C(=O)c3ccccc3)CC2)cc1)c1cc2ccccc2o1	9.58
O=C(Nc1ccc(N2CCN(C(=O)c3ccccc3)CC2)cc1)c1ccc(Br)o1	19.7
O=C(Nc1ccc(N2CCN(C(=O)c3ccco3)CC2)cc1)c1ccccc1	7.16
O=C(Nc1ccc(N2CCN(C(=O)c3ccc(Cl)cc3)CC2)cc1)c1cc2ccccc2o1	-12.4
Cc1ccc(-c2nn(-c3ccccc3)cc2/C=C/C(=O)OCC(=O)NC2CC2)o1	6.54
Cc1cc(C)n(-c2ccc(C(=O)Nc3cccnc3Cl)cc2)n1	-2.86
CS(=O)(=O)N1CCc2cc(NC(=O)c3ccc(Cl)cc3Cl)ccc21	-3.19
COc1ccc(/C=N/NC(=O)C2C3CCCCC32)cc1OC (stereo unspecified)	1.66
CCOc1ccc(Br)cc1S(=O)(=O)Nc1ccc(C(=O)Nc2ccc(C)cc2)cc1	1.51
CN1C(C(=O)NCC2CC2)CC2Cn3c(nc4cc5ccccc5cc43)C21 (stereo unspecified)	-9.29
N#CC(Nc1ccccc1)c1ccccc1OCc1ccccc1 (stereo unspecified)	5.52
COc1ccccc1NC(C#N)c1ccccc1OCc1ccccc1 (stereo unspecified)	5.14
CC(=O)n1c2ccccc2c2c1c1ccccc1n2C	6.42
CC(C)OC(=O)CC1C(=O)NCCN1C(=S)NC(=O)c1ccccc1 (stereo unspecified)	3.87
Cc1ccc(C)n1-c1ccc(N2CCOCC2)c(Br)c1	4.43
COC(=O)c1ccc(C(=O)OC)c(NC(=O)CN2CCN(c3ccc(OC)cc3)CC2)c1	13.8
COC(=O)c1ccc(C(=O)OC)c(NC(=O)CN2CCN(c3ccccc3OC)CC2)c1	72.2

Compound	inhibition [%]
O=C1OCc2cc(N=Nc3c(O)[nH]c(=O)[nH]c3=O)ccc21	-9.19
COc1c(/C=N/NS(=O)(=O)c2ccc(C)cc2)c(CCN(C)C(C)=O)cc2c1OCO2	-0.76
CCn1c(SCC(=O)c2cccs2)nnc1-c1ccco1	-18.1
Cc1cccc(Nc2nc(N)c([N+](=O)[O-])c(NCc3ccco3)n2)c1	22.5
Nc1nc(Nc2ccc(Cl)cc2)nc(NCc2ccco2)c1[N+](=O)[O-]	18.8
Cc1nn(C)c2c(=O)c(=O)c2n(C)[nH]1	-3.16
CC(C)CCNC(=O)c1onc(CSc2ccccc2)c1C(=O)NCCC(C)C	19
CCn1c(COc2ccc(C)cc2)nnc1SCC(=O)NNC(=O)c1ccc(OC)cc1	4.68
S=c1[nH]nc(-c2cccnc2)n1/N=C/c1ccccc1	-12.5
CCN1CCN(Cc2ccc(NC(=O)c3ccc(C)c(NC(=O)c4ccnnc4)c3)cc2C(F)(F)F)CC1	-3.04
CCN1CCN(Cc2ccc(NC(=O)c3cc(NC(=O)c4ccno4)cc(OC)c3)cc2C(F)(F)F)CC1	14.6
CCN1CCN(Cc2ccc(NC(=O)c3cc(NC(=O)N4CCNC4=O)cc(OC)c3)cc2C(F)(F)F)CC1	-1.27
CCN1CCN(Cc2ccc(NC(=O)c3cc(NC(=O)c4ccc5n[nH]nc5c4)cc(OC)c3)cc2C(F)(F)F)CC1	-1.88
CCN1CCN(Cc2ccc(NC(=O)c3ccc(C)c(NC(=O)c4ccc5n[nH]nc5c4)c3)cc2C(F)(F)F)CC1	-11
CCN1CCN(Cc2ccc(NC(=O)c3cc(NC(=O)c4nccnc4N)cc(OC)c3)cc2C(F)(F)F)CC1	6.4
Cc1cc(C)cc(NC(=O)CN2C(=O)NC(C)(c3ccccc3)C2=O)c1 (stereo unspecified)	1.34
COc1ccc(-c2nn(-c3ccccc3)cc2/C=C2/SC(=S)N(Cc3ccco3)C2=O)c(C)c1	-0.21
Cc1sc(NC(=O)c2ccccc2F)c(CN2CCCCC2)c1C	7.51
CCOc1ncccc1C(=O)OCC(=O)c1ccccc1	-3.62
COc1ccc(CNC(=O)COC(=O)C2=COCCO2)cc1	46.3
CCN(CC(=O)Nc1ccc(NC(C)=O)cc1)CC(=O)Nc1ccccc1C(=O)c1ccccc1	2.54
CC(=O)c1ccn(S(=O)(=O)c2ccccc2)c1	4.75
CC1(C)Cc2c(cnn2-c2ccccc2)-c2c1c1ccccc1n2CC(O)CCl (stereo unspecified)	2.97

Compound	inhibition [%]
CC1(C)Cc2c(cnn2-c2ccccc2)-c2c1c1ccccc1n2CC(O)CBr (stereo unspecified)	8.54
O=C(Nc1ccc(Cl)cn1)c1ccc(-c2ccc(Cl)c(Cl)c2)o1	9.55
COc1cc2nc(Cl)nc(N3CCCCC3)c2cc1OC	1.6
COc1cc2nc(-c3ccccc3)nc(N3CCCC3)c2cc1OC	7.03
O=c1c2ccccc2nc(SCc2ccncc2)n1CC1CCCO1 (stereo unspecified)	4.12
O=C(Nc1ccc(F)cc1F)Nc1ccc(F)cc1F	-3.43
O=C(Nc1ccccc1)Nc1csc2ccccc12	14.7
O=C(Nc1ccc(F)cc1)Nc1csc2ccccc12	57.9
CSc1ccccc1NC(=O)Nc1ccc(F)c(Cl)c1	1.15
CCc1ccc(C2C3=C(CC(C)(C)CC3=O)OC3=C2C(=O)CC(C)(C)C3)cc1	-1.37
O=c1[nH]c(/C=C\c2cccnc2)c([N+](=O)[O-])c(=O)[nH]1	-10.6
C/C=C/C(=O)OCC(=O)Nc1nc2ccc(C)cc2s1	-7.77
COc1cccc(C(=O)NNC(=O)C2CC(C)=C(C)CC2C(=O)O)c1 (stereo unspecified)	-6.84
O=C(NC1CCSC1=O)c1ccc(Oc2ccc(F)cc2)nc1 (stereo unspecified)	0.17
CCCn1nc2cc(C(=O)NCC34CC5CC(CC(C5)C3)C4)ccc2c1OCC	5.26
COc1ccc(Br)cc1CNC(=O)C1CCN(S(=O)(=O)N2CCCC2)CC1	-4.95
Cc1ccc(NCc2ccc(O)c3ncccc23)cc1C	9.65
COc1ccccc1N=Nc1[nH]c2ccc(C)cc2c1O	9.9
Cc1ccccc1NCc1ccc(O)c2ncccc12	5.07
CCS(=O)(=O)c1ccc(N=Nc2ccc(O)c3ncccc23)c(OC)c1	-3.16
Oc1ccc(N=Nc2ccc3c(c2)OCCO3)c2ncccc12	41
CCS(=O)(=O)c1ccc(OC)c(N=Nc2ccc(O)c3ncccc23)c1	4.79
Cc1ccc(S(=O)(=O)Nc2ccc(O)c3ncccc23)cc1	-2.86

Compound	inhibition [%]
Cc1cccnc1NCc1ccc(O)c2ncccc12	-8.13
Cc1ccc(-c2nc(C=Nc3cccc(C)c3)c(O)o2)cc1	1.48
CCn1c(SCC(=O)Nc2cc(C)on2)nnc1-c1c[nH]c2ccccc12	-1
CSc1ccccc1NC(=O)COC(=O)c1ccccc1Cc1ccccc1	7.08
N#CC1=C2N=C(N)c3ccccc3N2C2=C(C(=O)CCC2)C1c1ccc(Cl)cc1 (stereo unspecified)	-9.07
Cc1ccc(C(=O)Nc2ccc(N3CCN(S(C)(=O)=O)CC3)cc2)cc1C	-8.49
C=CCOc1ccc(/C=C2\C(=N)N3N=C(S(=O)(=O)CC)SC3=NC2=O)cc1OC	-2.08
O=C(c1ccco1)N1CCN(CCCCN2C(=O)c3ccccc3C2=O)CC1	-5.13
CC1CN(C(=O)c2cc(F)c(F)cc2Cl)CC(C)O1 (stereo unspecified)	-4.24
Fc1ccc(C(OCCN2CCCC2)c2ccc(Br)cc2)cc1 (stereo unspecified)	11.1
Fc1ccc(C(OCCN2CCCC2)c2ccc(F)cc2)cc1	3.27
Clc1ccccc1CN1CCN(CCCc2ccccc2)CC1	6.37
c1ccc(C(OCCN2CCNCC2)c2ccccc2)cc1	-7.41
COc1ccc(C(C)=O)cc1COC(=O)C(CO)NS(=O)(=O)c1ccc(Br)cc1 (stereo unspecified)	7.85
Cc1ccc(C(=O)N2CCN(c3cc4c(cc3[N+](=O)[O-])n(C)c(=O)n4C)CC2)cc1	-9.29
CC(C)Sc1nc2c(c(=O)[nH]c(=O)n2C)n1Cc1ccc(Cl)cc1	11.2
O=c1c2ccccc2c(-c2ccccc2)nn1-c1ccccc1	8.6
CC(C)NC(=O)C(=O)NC1CCCCCC1	-2.43
O=[N+]([O-])c1ccc(N/N=C/c2cn(-c3ccccc3)nc2-c2ccccc2)cc1	30.5
COc1ccc(/C=N/NC(=O)c2c([N+](=O)[O-])c(C)nn2C)cc1	1.88
CS(=O)(=O)c1ccc2nc(NC(=O)c3ccc(NS(=O)(=O)c4cccc([N+](=O)[O-])c4)cc3)sc2c1	34.8
CC(=NCC1CCCO1)c1c(O)n(-c2ccccc2C)c(=O)[nH]c1=O (stereo unspecified)	-6.91
